Screening results from PubChem BioAssay.
MITF TRPM1 inh – inhibitors of MITF-driven TRPM1 promoter in melanoma cells; hit rate 0.83% among 330,000; SK-MEL-5 TRPM1 promoter luciferase, 24 h; AID 488899; inhibition, % at 12.5 µM;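 active means mean inhibition across replicates of 60% or more, whatever share of single replicates reaches that level; inconclusive means some that reach 60%, reason not given; inactive means mean inhibition across replicates below 60%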
EBV LMP1 NFkB – reduces LMP1-driven NF-kappaB luciferase signal; LMP1-induced NF-kappaB luciferase reporter cells, luminescence; inhibition, % at 12.5 µM; hit rate 0.69% among 350,000; AID 504558; in the data active means inhibition above about 41%; inconclusive means no clear call, values can overlap the other calls;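 further: 0% = neutral control wells and 100% = reference inhibitor control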
KKLEB tox – reduces viability of KKLEB cystic fibrosis airway cells. KKLEB CF airway cells viability, ATPlite luminescence, overnight; active compounds read low; cells stimulated with P. aeruginosa culture filtrate. activity change (cytotoxicity), % at 5 µM. hit rate 0.36% among 360,000;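 active means corrected activity change at or below -50% at 5 µM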
Peg3 prom inh – inhibitors of Peg3 promoter; inhibition, % at 20 µM; HeLa PEG-Prom luciferase reporter, luminescence, overnight; hit rate 1.7% among 360,000;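 active means inhibition of at least 50% at 20 µM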
Shn3 3UTR inh – inhibitors of Schnurri-3 3'UTR reporter in osteoblasts | Clone20 osteoblast Shn3 3'UTR firefly luciferase, 24 h | inhibition, % at 12.5 µM | hit rate 0.52% among 360,000 | AID 588674;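 active means mean inhibition of at least 75% with every replicate also reaching 75%; inconclusive means mean inhibition at least 75% but some replicate below; inactive means mean inhibition below 75%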;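 further: 0% = median of neutral control wells and 100% = pilot-screen positive control compound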
CF NFkB block – blocks PAF-induced NF-kB reporter in cystic fibrosis cells; KKLEB NF-kB-GFP reporter, GFP fluorescence overnight; inhibition, % at 5 µM; hit rate 0.86% among 360,000; AID 588850;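 active means at least 50% inhibition at 5 µM, scaled per plate between neutral and stimulator controls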;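 further: PAF is a Pseudomonas aeruginosa culture filtrate used as stimulus; plate controls were PAF-stimulated DMSO wells for no effect and unstimulated DMSO wells for full effect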
Active calls of the source: *; ? = inconclusive; nt = not tested or not shown; ! = not confirmed by another sample. Sampled rows, rich in hits. Any-hit rate of the full collection: about 2.9%.

SMILES	MITF TRPM1 inh	EBV LMP1 NFkB	KKLEB tox	Peg3 prom inh	Shn3 3UTR inh	CF NFkB block
CN1CCN(Cc2c(C(=O)N/N=C/c3cccc(Br)c3)nnn2-c2nonc2N)CC1	77*	0	-10	41	-1	-28
CC1CCc2c(sc3nc(C(C)(C)C)nc(N4CCN(C(=O)CCl)CC4)c23)C1 (stereo not drawn)	17	-16	-92*	56*	24	97*
CCN(Cc1ccccc1)C(=O)COC(=O)c1cc(S(=O)(=O)Nc2ccccc2OC)ccc1O	2	6	9	12	3	-21
Cn1c(=O)c2cc(S(=O)(=O)Nc3cc(C(=O)O)cc(C(=O)O)c3)ccc2n(C)c1=O	9	7	4	12	5	3
CC1(C(=O)NS(=O)(=O)c2ccc(F)cc2F)CCN1C(=O)c1ccc(C2CCCCC2)cc1 (stereo not drawn)	nt	nt	0	-9	-2	-36
COc1ccc(NS(=O)(=O)c2cccc(NC(=O)c3ccc(Cl)nc3)c2)cc1	17	10	-40	22	80	3
Cc1ccc(NC2=C(NCCO)C(=O)c3ccccc3C2=O)cc1	15	-16	-3	-70	-51	-1
C[C@@H]1CCCCO[C@@H](CN(C)CC2CCCCC2)[C@@H](C)CN([C@H](C)CO)C(=O)c2cc(NS(=O)(=O)c3ccc(Cl)cc3)ccc2O1	nt	-14	16	90*	42	-24
c1ccc(C[C@H]2CNCCN2CCc2cccc3ccccc23)cc1	-9	-2	-7	16	-11	14
CC12C=CC(=O)C=C1C(F)CC1C3CCC(O)(C(=O)CO)C3(C)CC(O)C12F (stereo not drawn)	-12	0	24	-16	14	69*
CCN1CCN(C(C(=O)NC2CCCCC2)c2cc3ccccc3o2)CC1 (stereo not drawn)	nt	nt	7	-19	-17	4
CC(C)(C)OC(=O)NCCCCCc1cn([C@@H](CO)C(=O)NCCCCCCCCCCC(=O)N2CCN(C(=O)OC(C)(C)C)CC2)nn1	58	15	5	93*	34	8
O=C(Cc1csc(Nc2nc(=S)[nH]c3ccccc23)n1)N1CCN(c2cccc(C(F)(F)F)c2)CC1	51	-29	-15	80*	54	12
CCCCn1c(N)c(N(CC(C)C)C(=O)CC(NC(=O)c2ccccc2Cl)c2ccccc2)c(=O)[nH]c1=O (stereo not drawn)	nt	6	7	-6	2	-1
Cc1ccc2[nH]c3c(N4CCc5ccccc5C4)ncnc3c2c1	19	26	-2	-101	82	-6
Cc1c(CCOC(=O)C2C3CC4CC(C3)CC2C4)sc[n+]1CC(=O)c1ccc(Br)cc1 (stereo not drawn)	95*!	8	2	101*	6	10
CS(=O)(=O)c1ccc(C(=O)OCC(=O)NC(=O)C2COc3ccccc3O2)cc1[N+](=O)[O-] (stereo not drawn)	17	-26	24	8	-42	8
CCOc1ccc(Nc2nc(N)c3ccccc3n2)cc1	36	53*	-56*	58*	-6	-8
Cc1cccc(C2(c3cccc(C)c3)CC2C(=O)Nc2ccc([N+](=O)[O-])cc2O)c1 (stereo not drawn)	66*	39	-62*	54*	73	58*
O[C@@H]1C[C@H](c2ccc(Cl)cc2)N(Cc2cccs2)C[C@H]1n1cc(-c2ccc(F)cc2)nn1	nt	-3	-6	15	-22	-1
CCN(CC)C(=O)c1ccc(Cc2cn(C)c3ccccc23)nc1	nt	nt	-2	-7	-13	-11
COCCN(C(=O)COC(=O)CCCc1c[nH]c2ccccc12)c1c(N)n(Cc2ccccc2)c(=O)[nH]c1=O	20	4	-8	10	8	11
Cc1cc(N2CCN(C)CC2)ccc1NC(=O)c1ccc(-c2ccc(Cl)cc2)o1	-2	-1	-12	90*	31	12
C=C1CCC2C(C)(C(=O)O)CCCC2(C)C1CCC(CO)CCO (stereo not drawn)	nt	nt	16	107*	3	-8
CCc1cccc2c1Sc1ccccc1CC2N1CCNCC1 (stereo not drawn)	81*	-9	-7	111*	27	15
SMILES	MITF TRPM1 inh	EBV LMP1 NFkB	KKLEB tox	Peg3 prom inh	Shn3 3UTR inh	CF NFkB block
Oc1ccc(Nc2nc3ccccc3nc2Nc2ccc(O)cc2)cc1	66*	15	-6	96*	55	21
Cc1ccc(C)c(-n2cc(CNCCCn3cccn3)c(-c3ccccc3)n2)c1	-2	0	-22	10	-3	9
O=C(/C=C/c1ccccc1Cl)c1ccccc(=O)c1O	6	-35	-22	71*	15	-51
CCOC(=O)c1nnc(-c2ccc(C)cc2)nc1Sc1cccc(Cl)c1	2	3	8	13	-20	-6
CCCC[n+]1ccn(C2=C([O-])c3ccccc3C(=O)/C2=N\S(=O)(=O)c2ccc(Br)cc2)c1	94*	8	-1	9	45	44
C/C(=N/NC(=O)CNC(=O)c1ccccn1)c1ccccc1	-8	12	2	-14	-9	-1
O=c1ccn([C@@H]2O[C@H](CNCc3cccc4c3sc3ccccc34)[C@@H](O)[C@H]2O)c(=O)[nH]1	nt	nt	11	10	13	-19
COc1ccc(S(=O)(=O)N(C)CC(=O)NCCCN2CCOCC2)cc1C	2	-10	2	-1	-8	20
CN(C)CCCNc1nc2sc3c(c2c(=O)n1CCc1ccccc1)CCCCC3	65*	-4	-7	113*	5	15
ON=C1C2CC=C(c3ccccc3)C1CCC2 (stereo not drawn)	-5	1	0	10	1	-27
